Measurements as given in PubChem BioAssay AID1063 (University of Pittsburgh Molecular Library Screening Center, 2008).
In all, about 200,000 compounds went through this assay and about 18,000 (9%) were called active. The sample as a whole holds a higher share of actives than the screen did. Unmarked numbers belong to inactive results. Rule as the data show it: active = inhibition above about 50%; inactive = the rest.

Assay: Leishmania major promastigote growth inhibition, primary screen (AID 1063);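 also: promastigotes grown with compound for 44 hours at 28 °C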
Details: Leishmania major promastigotes, resazurin fluorescence viability; at 10 µM; active compounds read high

In order of falling inhibition:
1. CCOc1ccc2nc(C(=O)N3CCCC(C)C3)sc2c1 (stereo not drawn)  41.6%
2. Cc1[nH]c2ccccc2c1/C=C(/C#N)C(=O)NC(C)C  16.4%
3. COc1ccc(Cl)cc1NC(=O)NC(C)C(C)(C)C (stereo not drawn)  16.3%
4. C1CC1Cc1noc(CN2CCN(CC3CC3)CC2)n1  15.8%
5. Cc1ccc(NC(=O)c2cc([N+](=O)[O-])ccc2Cl)c(O)c1  15.1%
6. O=C(Nc1ccc(S(=O)(=O)N2CCCC2)cc1Cl)C1=COCCO1  13.3%
7. COc1cccc(CC(=O)N2CCCC(CCC(=O)N3CCN(c4ccccn4)CC3)C2)c1 (stereo not drawn)  8.58%
8. C/C(=N\Nc1nc(N2CCOCC2)nc(N2CCOCC2)n1)c1ccc([N+](=O)[O-])cc1  7.51%
9. CCOC(=O)C1CCCN(C(=O)/C=C/c2ccc(OC)cc2)C1 (stereo not drawn)  7.27%
10. CC(C)C(=O)Nc1cccc(NC(=O)c2ccc([N+](=O)[O-])cc2Cl)c1  6.59%
11. CSCCC(Nc1ccc(S(=O)(=O)N2CCOCC2)cc1[N+](=O)[O-])C(=O)OCC(=O)N(C(C)C)C(C)C (stereo not drawn)  6.07%
12. COc1ccc(NC(=S)Nc2ccc(S(N)(=O)=O)cc2)c(C)c1  5.95%
13. NC(=O)Cc1nc2scc(-c3ccc(Cl)cc3)c2c(=O)[nH]1  5.26%
14. COc1cccc(OCCOc2cccc(/C=N/n3cnnc3)c2)c1  3.61%
15. O=C(CCn1c(=O)[nH]c2ccccc2c1=O)NCCCN1CCN(c2cccc(Cl)c2)CC1  3.18%
16. CC(C)C(=O)Nc1ccc2oc(=O)ccc2c1  2.46%
17. O=C(Nc1cccnc1)c1ccc(Cl)cc1[N+](=O)[O-]  2.3%
18. COc1cccc(NC(=O)Cn2c3ccccc3c3nc4n(c(=O)c32)CCS4)c1  1.79%
19. N/C(=N\OC(=O)c1ccc2c(c1)OCO2)c1ccc(Br)cc1  1.57%
20. COc1ccc(CCNC(=O)CCCCn2c(=O)[nH]c3ccccc3c2=O)cc1OC  1.29%
21. Cc1ccc(C2CCN(C(=S)Nc3cccc(Cl)c3)C2)cc1 (stereo not drawn)  0.88%
22. Cc1ccc(S(=O)(=O)N(C)CC(=O)OCC(=O)N2CC(=O)Nc3ccccc32)cc1  0.63%
23. CCC(=O)Nc1sc(C(=O)Nc2ccccc2)c(C)c1C(=O)OC  0.3%
24. CCn1c(SCc2ccccc2)nc2c(c1=O)SCC2  -0.56%
25. COc1cccc(OCC(O)CN2CCN(CCO)CC2)c1 (stereo not drawn)  -0.73%
26. COc1ccc(NC(=O)CCN2CCCC2)c(OC)c1  -0.8%
27. CC(N=Cc1nc(-c2ccccc2)oc1O)c1ccccc1 (stereo not drawn)  -1.28%
28. CCCS(=O)(=O)N1CCC(CCOc2ccccc2)(C(=O)OCC)CC1  -1.49%
29. COc1ccc(/C=C/C(=O)N2CCCC2)cc1OC  -1.79%
30. O=C(CNCc1ccco1)Nc1cc(S(=O)(=O)N2CCOCC2)ccc1N1CCCC1  -1.86%
31. Cc1cc(C)c2c(NC(=O)C3CC3)nn(C)c2n1  -2.35%
32. CCOc1ccc(/C=N/Nc2nncc(-c3ccccc3)n2)cc1OC  -2.97%
33. CCn1cc(-c2cc(C(=O)O)on2)c(C)n1  -3.4%
34. Cc1ccc(-c2cc(C(=O)N3CCc4ccccc4C3)no2)cc1  -3.45%
35. Cc1ccccc1-n1nc(SCC(=O)O)sc1=S  -4.01%
36. CC(C)(C)C(=O)/C(C#N)=C/c1ccc(O)cc1  -4.15%
37. O=C(COc1ccc2ccccc2c1)N1CCN(C(=O)c2cccs2)CC1  -4.2%
38. CCN(C(=O)COC(=O)c1cc(S(=O)(=O)N2CCc3ccccc32)ccc1OC)C1CCS(=O)(=O)C1 (stereo not drawn)  -4.24%
39. O=[N+]([O-])c1cc(C(F)(F)F)ccc1NN=C1CCCC1  -5.08%
40. CCN(CC)C(=O)Oc1ccc(OC(=O)N(CC)CC)cc1  -5.77%
41. CCNC(=O)CC1C(=O)N(c2ccc(F)cc2)C(=O)N1Cc1cccs1 (stereo not drawn)  -6.2%
42. Cc1cc(OC(=O)c2ccccc2Cl)ccc1N1C(=O)CCC1=O  -6.74%
43. Cc1ccc(NC(=S)N/N=C2/CCCc3c(C)cc(C)cc32)cc1  -7.12%
44. O=C(NCc1ccc(Cl)cc1)NCc1ccc(Cl)cc1  -7.12%
45. Clc1ccccc1-c1cc(COc2ccc3ccccc3c2)no1  -8.15%
46. CCCc1nnc(SCC(=O)N2C(C)CCCC2C)n1CC (stereo not drawn)  -8.2%
47. CCCC1CCC(=NNC(=S)NCCc2ccccc2)CC1 (stereo not drawn)  -9.55%
48. O=c1[nH]c(CN2CCOCC2)nc2cc(Cl)ccc12  -9.96%

With CC(C)NC(=O)/C(C#N)=C\c1ccc(N(C)C)c(Br)c1 the inhibition was 64.6% (active).
In the case of CCOc1ccc2nc(/N=C/c3nc(-c4ccccc4)oc3O)sc2c1, the inhibition is reported as 54.2% (active).
In the case of CCCCNC(=S)N/N=C1\CCCCc2ccccc21, the inhibition is reported as 97.5% (active).
For CN(C)c1ccc(Nc2c3c4c(cccc4n(C)c2=O)C(=O)c2ccccc2-3)cc1, the inhibition was 59% (active).
With O=c1[nH]c(CCl)nc2cc(-c3ccc(Cl)cc3)sc12 the inhibition was 96.9% (active).
For CCC(C)C(=O)Nc1cc([N+](=O)[O-])ccc1Cl (stereo not drawn), the inhibition was 72.6% (active).
For CCOC(=O)C1CCN(C(=O)/C=C/c2cc(OC)c(OC)c(OC)c2)CC1, the inhibition was 55% (active).
In the case of O=C(CCCCCn1c(=O)[nH]c2ccccc2c1=O)NCCc1c[nH]c2ccccc12, the inhibition is reported as 97.7% (active).
For Cc1cc(OCCN2CCCC2)cc(C(C)C)c1, the inhibition was 92.5% (active).
In the case of COc1cccc(OCCCN2CCCCCC2)c1, the inhibition is reported as 91.6% (active).
With Cc1ccc(C(C)C)cc1OCCN1CCCC1 the inhibition was 92.5% (active).
In the case of c1ccc2cc(OCCN3CCCC3)ccc2c1, the inhibition is reported as 84.2% (active).
In the case of Cc1cc(OCCN2CCCC2)ccc1C(C)C, the inhibition is reported as 96.4% (active).
In the case of CC(C)N1CCC(=NNc2ccc([N+](=O)[O-])cc2S(=O)(=O)N2CCOCC2)CC1, the inhibition is reported as 100% (active).
For O=[N+]([O-])c1cc(S(=O)(=O)N2CCCC2)ccc1NN=C1CCCC1, the inhibition was 72.8% (active).
